From PubChem BioAssay (Tox21)
Inconclusive results are not listed. Calls of active or inactive are those of the source. Unless noted, the call rests on the fitted dose curve; in most records, active means well fitted curve in the direction sought with a large enough effect in the repeat runs; inconclusive means weak or mixed curves; inactive means no such curve, though single readings can be large; an effect the other way counts as inactive or inconclusive.

Assays:
[1] = molecular target: Acetylcholinesterase (Homo sapiens) (UniProt P22303); experiment: Acetylcholinesterase (AChE) small molecule antagonists: colormetric cell-based qHTS assay (AID 1347395; calls by dose curve; further: nearly all actives have a fitted effect of over 30% in size; further: potency means the concentration at half of the fitted maximal effect)
In short: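 Cells (SH-SY5Y, 2,000 per well) are seeded and left overnight at 37 C. Compound is added for 30 min, then DTNB and acetylthiocholine for a further 90 min at 37 C before absorbance-based thiocholine detection.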

[2] = molecular target: Acetylcholinesterase (Homo sapiens) (UniProt P22303); experiment: Acetylcholinesterase (AChE) small molecule antagonists: enzyme-based qHTS assay (AID 1347397; calls by dose curve; further: nearly all actives have a fitted effect of over 55% in size); details: Potency: AChE enzyme activity inhibition; outcome: AChE enzyme activity inhibition
In short: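 Human recombinant acetylcholinesterase; substrate acetylthiocholine; thiocholine quantified with DTNB (colorimetric). Compound preincubation 30 min RT; reaction 10 min RT.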

[3] = molecular target: Acetylcholinesterase (Homo sapiens) (UniProt P22303); experiment: Acetylcholinesterase (AChE) small molecule antagonists: fluorescence cell-based qHTS assay (AID 1347398; calls by dose curve; further: nearly all actives have a fitted effect of over 50% in size); details: Potency: AChE activity; outcome: AChE activity
In short: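 Thiocholine generated from acetylthiocholine by SH-SY5Y cell AChE is detected with Thiolite Green (Ex/Em 490/520 nm) after 40 min at room temperature, following 30 min compound pretreatment at 37 C.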

[4] = molecular target: Acetylcholinesterase (Homo sapiens) (UniProt P22303); experiment: Acetylcholinesterase (AChE) small molecule antagonists: enzyme-based qHTS assay with human liver microsomes (AID 1347399; calls by dose curve; further: nearly all actives have a fitted effect of over 60% in size); details: Potency: qHTS inhibition; outcome: qHTS inhibition
In short: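 Recombinant human AChE (50 mU/mL in the enzyme mix) and human liver microsomes (0.25 mg/mL final) were preincubated with compound and NADPH (0.25 mg/mL final) for 30 min at 37 C. Acetylthiocholine/DTNB was then added; thiocholine was read colorimetrically after 10 min at room temperature.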

[5] = molecular target: Cytochrome P450 2D6 (Homo sapiens) (UniProt P10635); experiment: Cytochrome P450 Family 2 Subfamily D Member 6 (CYP2D6) small molecule antagonists: luciferase reporter qHTS assay (AID 1671196); further: nearly all actives have a fitted effect of over 50% in size; further: potency means the concentration at half of the fitted maximal effect; on activity change, negative = inhibition: series mostly up to about 120 µM
In short: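 Read-out is luminescence from luciferin formed by CYP2D6 turnover of a proluciferin substrate, recorded as relative luminescence units. Reactions ran 1 h at room temperature after NADPH regeneration solution was added.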

[6] = molecular target: Cytochrome P450 2C19 (Homo sapiens) (UniProt P33261); experiment: Cytochrome P450 Family 2 Subfamily C Member 19 (CYP2C19) small molecule antagonists: luciferase reporter qHTS assay (AID 1671197); further: nearly all actives have a fitted effect of over 65% in size; further: potency means the concentration at half of the fitted maximal effect; on activity change, negative = inhibition: series mostly up to about 120 µM
In short: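 Quantitative high-throughput screen of the Tox21 library using CYP2C19 with proluciferin substrate. Reaction: NADPH regeneration, 37C, 1 h, after 10 min compound preincubation at room temperature. Readout: luminescence.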

[7] = molecular target: Cytochrome P450 2C9 (Homo sapiens) (UniProt P11712); experiment: Cytochrome P450 Family 2 Subfamily C Member 9 (CYP2C9) small molecule antagonists: luciferase reporter qHTS assay (AID 1671198); further: nearly all actives have a fitted effect of over 50% in size; further: potency means the concentration at half of the fitted maximal effect; on activity change, negative = inhibition: series mostly up to about 120 µM
In short: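 CYP2C9 activity was measured with a P450-Glo proluciferin substrate. Enzyme–substrate mix was held with compound for 10 min at room temperature, then NADPH regeneration solution was added for 1 h at 37C. Luciferin product was read as luminescence.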

[8] = molecular target: Cytochrome P450 1A2 (Homo sapiens) (UniProt P05177); experiment: Cytochrome P450 Family 1 Subfamily A Member 2 (CYP1A2) small molecule antagonists: luciferase reporter qHTS assay (AID 1671199); further: nearly all actives have a fitted effect of over 50% in size; further: potency means the concentration at half of the fitted maximal effect; on activity change, negative = inhibition: series mostly up to about 120 µM
In short: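 P450-Glo CYP1A2, 1536-well qHTS: enzyme/proluciferin substrate + cpd (DMSO), 10 min RT; NADPH regen, 1 h RT; detection reagent, 20 min; luminescence, RLU.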

[9] = molecular target: Voltage-gated inwardly rectifying potassium channel KCNH2 (Homo sapiens) (UniProt Q12809); experiment: Human Ether-a-go-go-Related Gene (hERG) channel small molecule antagonists: fluorescence cell-based qHTS assay (AID 1671200); further: nearly all actives have a fitted effect of over 50% in size; further: potency means the concentration at half of the fitted maximal effect;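 on activity change, negative = inhibition: hERG-expressing U2OS cells given a thallium stimulus after FluxOR II dye loading; series mostly up to about 77 µM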
In short: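 Fluorescence at 540 nm emission (480 nm excitation) was recorded kinetically for 2 min at 1-second intervals once the thallium-containing stimulus reached cells previously loaded with FluxOR II dye.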

[10] = molecular target: Cytochrome P450 3A4 (Homo sapiens) (UniProt P08684); experiment: Cytochrome P450 Family 3 Subfamily A Member 4 (CYP3A4) small molecule antagonists: luciferase reporter qHTS assay (AID 1671201)
In short: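 qHTS, 1536-well. CYP3A4 + proluciferin substrate, cpd 10 min RT → NADPH regen 1 h RT → detection reagent 20 min → luminescence (RLU). Ketoconazole positive control.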
On the % scale 0 is the no-effect control and ±100 the full control effect.

Chain of Voltage-gated inwardly rectifying potassium channel KCNH2 (Homo sapiens) (Q12809 whole entry, looked up): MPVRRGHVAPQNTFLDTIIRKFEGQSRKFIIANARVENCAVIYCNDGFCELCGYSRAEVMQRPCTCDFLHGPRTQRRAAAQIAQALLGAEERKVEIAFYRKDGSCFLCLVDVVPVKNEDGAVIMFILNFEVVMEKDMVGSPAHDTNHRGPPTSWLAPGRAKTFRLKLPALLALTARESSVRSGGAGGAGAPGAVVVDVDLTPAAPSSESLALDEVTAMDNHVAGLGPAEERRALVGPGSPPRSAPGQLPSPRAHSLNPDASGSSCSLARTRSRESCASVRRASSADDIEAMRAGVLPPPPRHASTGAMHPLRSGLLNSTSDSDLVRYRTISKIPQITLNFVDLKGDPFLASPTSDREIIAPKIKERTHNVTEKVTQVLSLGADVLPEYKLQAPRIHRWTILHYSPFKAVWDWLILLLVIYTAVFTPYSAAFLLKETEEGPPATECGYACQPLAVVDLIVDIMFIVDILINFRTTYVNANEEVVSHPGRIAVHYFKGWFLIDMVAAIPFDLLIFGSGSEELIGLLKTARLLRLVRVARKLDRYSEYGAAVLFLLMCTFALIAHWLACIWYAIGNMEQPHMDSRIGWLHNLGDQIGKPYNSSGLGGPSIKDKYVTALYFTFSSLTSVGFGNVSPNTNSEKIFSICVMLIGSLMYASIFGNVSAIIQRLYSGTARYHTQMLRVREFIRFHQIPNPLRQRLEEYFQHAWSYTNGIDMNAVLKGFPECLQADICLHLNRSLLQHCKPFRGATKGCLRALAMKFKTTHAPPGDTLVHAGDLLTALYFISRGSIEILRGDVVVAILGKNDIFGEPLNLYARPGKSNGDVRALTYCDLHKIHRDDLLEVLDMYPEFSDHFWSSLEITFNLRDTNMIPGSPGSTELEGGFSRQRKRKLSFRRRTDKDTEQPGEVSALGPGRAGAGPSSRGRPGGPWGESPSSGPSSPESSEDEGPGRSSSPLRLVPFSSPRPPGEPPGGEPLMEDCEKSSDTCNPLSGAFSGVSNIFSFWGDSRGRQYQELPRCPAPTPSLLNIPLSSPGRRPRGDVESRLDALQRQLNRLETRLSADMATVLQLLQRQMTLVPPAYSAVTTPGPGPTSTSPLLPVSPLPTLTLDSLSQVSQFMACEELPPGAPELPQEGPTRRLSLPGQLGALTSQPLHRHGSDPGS
Chain of Cytochrome P450 2D6 (Homo sapiens) (P10635 whole entry, looked up): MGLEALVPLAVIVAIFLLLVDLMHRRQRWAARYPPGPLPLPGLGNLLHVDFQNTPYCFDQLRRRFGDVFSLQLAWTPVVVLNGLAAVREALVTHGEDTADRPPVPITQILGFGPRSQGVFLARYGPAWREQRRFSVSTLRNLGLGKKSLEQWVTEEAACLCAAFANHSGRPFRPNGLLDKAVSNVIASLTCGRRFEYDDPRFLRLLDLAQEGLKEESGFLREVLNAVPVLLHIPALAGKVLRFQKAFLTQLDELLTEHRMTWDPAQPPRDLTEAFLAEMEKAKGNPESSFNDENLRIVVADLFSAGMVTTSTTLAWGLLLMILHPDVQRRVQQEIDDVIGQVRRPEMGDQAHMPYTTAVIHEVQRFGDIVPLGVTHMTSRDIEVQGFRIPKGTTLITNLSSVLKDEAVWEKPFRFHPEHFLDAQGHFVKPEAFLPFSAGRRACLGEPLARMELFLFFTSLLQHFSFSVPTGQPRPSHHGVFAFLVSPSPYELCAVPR
Chain of Cytochrome P450 3A4 (Homo sapiens) (P08684 whole entry, looked up): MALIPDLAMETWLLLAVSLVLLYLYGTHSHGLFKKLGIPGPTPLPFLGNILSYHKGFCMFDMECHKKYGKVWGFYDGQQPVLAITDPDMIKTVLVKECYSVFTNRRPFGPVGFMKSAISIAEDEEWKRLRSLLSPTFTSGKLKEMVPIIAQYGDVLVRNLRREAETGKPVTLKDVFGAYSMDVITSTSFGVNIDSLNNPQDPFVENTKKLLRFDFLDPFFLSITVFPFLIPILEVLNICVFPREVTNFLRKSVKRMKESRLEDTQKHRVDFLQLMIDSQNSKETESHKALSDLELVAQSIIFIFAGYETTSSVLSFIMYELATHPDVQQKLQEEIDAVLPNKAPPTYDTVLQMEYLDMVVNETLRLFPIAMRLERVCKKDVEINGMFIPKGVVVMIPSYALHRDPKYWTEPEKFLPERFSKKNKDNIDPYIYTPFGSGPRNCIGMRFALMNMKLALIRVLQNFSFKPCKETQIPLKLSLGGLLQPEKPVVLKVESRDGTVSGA
Chain of Cytochrome P450 2C9 (Homo sapiens) (P11712 whole entry, looked up): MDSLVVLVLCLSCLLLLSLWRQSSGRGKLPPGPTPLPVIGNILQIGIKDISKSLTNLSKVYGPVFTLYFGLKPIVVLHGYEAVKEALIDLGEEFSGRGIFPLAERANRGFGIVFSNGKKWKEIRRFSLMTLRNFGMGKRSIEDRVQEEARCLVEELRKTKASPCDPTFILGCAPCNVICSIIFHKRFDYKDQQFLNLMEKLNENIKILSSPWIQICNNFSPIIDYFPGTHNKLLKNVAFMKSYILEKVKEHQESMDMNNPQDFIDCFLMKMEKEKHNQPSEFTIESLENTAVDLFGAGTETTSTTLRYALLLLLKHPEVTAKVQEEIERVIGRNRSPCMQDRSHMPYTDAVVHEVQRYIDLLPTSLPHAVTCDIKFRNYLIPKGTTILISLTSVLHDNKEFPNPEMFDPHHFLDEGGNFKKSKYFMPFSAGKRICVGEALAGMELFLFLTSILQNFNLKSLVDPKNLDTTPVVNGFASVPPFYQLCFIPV
Chain of Acetylcholinesterase (Homo sapiens) (P22303 whole entry, looked up): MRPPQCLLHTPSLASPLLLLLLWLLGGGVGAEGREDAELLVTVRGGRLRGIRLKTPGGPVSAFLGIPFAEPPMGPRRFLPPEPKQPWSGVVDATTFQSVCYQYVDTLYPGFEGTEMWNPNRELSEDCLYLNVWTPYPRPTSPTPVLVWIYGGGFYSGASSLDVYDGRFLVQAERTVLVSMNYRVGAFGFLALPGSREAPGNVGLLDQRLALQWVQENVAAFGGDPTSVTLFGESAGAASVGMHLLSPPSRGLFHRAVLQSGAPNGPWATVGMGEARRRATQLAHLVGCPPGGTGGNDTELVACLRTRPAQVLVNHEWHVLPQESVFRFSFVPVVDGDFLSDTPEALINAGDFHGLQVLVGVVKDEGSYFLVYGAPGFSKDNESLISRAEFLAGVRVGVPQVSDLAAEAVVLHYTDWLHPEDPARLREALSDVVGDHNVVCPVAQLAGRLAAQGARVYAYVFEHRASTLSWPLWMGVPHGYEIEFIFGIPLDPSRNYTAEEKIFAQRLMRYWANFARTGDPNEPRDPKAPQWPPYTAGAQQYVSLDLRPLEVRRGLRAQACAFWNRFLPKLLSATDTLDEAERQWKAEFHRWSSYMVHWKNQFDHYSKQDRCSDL
Chain of Cytochrome P450 1A2 (Homo sapiens) (P05177 whole entry, looked up): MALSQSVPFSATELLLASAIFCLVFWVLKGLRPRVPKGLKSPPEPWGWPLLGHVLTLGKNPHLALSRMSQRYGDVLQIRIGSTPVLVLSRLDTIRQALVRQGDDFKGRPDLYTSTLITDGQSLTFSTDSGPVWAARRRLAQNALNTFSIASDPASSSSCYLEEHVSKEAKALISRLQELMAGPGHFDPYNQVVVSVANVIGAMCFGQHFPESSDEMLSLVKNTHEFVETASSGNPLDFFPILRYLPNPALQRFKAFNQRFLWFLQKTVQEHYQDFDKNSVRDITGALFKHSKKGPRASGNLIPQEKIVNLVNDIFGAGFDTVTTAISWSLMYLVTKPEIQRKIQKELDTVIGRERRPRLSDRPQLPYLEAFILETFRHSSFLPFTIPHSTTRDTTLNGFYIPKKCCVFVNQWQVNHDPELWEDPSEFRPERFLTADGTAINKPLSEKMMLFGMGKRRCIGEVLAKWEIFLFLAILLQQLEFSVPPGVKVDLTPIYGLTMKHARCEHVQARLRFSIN
Chain of Cytochrome P450 2C19 (Homo sapiens) (P33261 whole entry, looked up): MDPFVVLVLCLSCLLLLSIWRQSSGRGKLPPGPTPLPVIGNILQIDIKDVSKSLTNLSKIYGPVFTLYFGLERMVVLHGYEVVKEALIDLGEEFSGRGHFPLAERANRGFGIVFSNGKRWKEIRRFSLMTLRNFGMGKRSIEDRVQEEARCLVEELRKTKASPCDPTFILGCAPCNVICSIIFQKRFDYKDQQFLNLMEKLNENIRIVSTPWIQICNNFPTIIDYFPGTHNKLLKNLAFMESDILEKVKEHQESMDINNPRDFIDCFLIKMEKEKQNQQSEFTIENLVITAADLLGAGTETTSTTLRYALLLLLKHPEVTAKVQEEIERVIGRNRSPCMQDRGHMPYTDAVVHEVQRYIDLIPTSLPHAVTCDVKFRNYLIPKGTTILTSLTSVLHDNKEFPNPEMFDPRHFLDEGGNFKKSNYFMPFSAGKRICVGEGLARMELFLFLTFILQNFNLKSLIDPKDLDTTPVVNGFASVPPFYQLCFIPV

C=CC=O
inactive: Potency [1] | Potency [2] | Potency [3] | Potency [4] | Potency [5] | Potency [6] | Potency [7] | Potency [8] | Potency [9] | Potency [10]

C=C(Cl)CSC(=S)N(CC)CC
inactive: Potency [1] | Potency [2] | Potency [3] | Potency [4] | Potency [5]
active: Potency [6] 34.7 µM | Potency [7] 38.9 µM | Potency [8] 9.77 µM | Potency [9] 53.5 µM

COc1ccccc1OC
inactive: Potency [1] | Potency [2] | Potency [3] | Potency [4] | Potency [5] | Potency [7] | Potency [8] | Potency [9] | Potency [10]
active: Potency [6] 79.6 µM

CCCOc1nn(C(=O)NS(=O)(=O)c2ccccc2C(=O)OC)c(=O)n1C
inactive: Potency [1] | Potency [2] | Potency [3] | Potency [4] | Potency [5] | Potency [6] | Potency [8] | Potency [9] | Potency [10]

C[C@]12C=CC(=O)C=C1CC[C@@H]1[C@@H]2CC[C@@]2(C)[C@H]1CC[C@]2(C)O
inactive: Potency [1] | Potency [2] | Potency [3] | Potency [4] | Potency [5] | Potency [6] | Potency [8] | Potency [9] | Potency [10]

O=C(O)CBr
inactive: Potency [1] | Potency [2] | Potency [3] | Potency [4] | Potency [5] | Potency [6] | Potency [7] | Potency [8] | Potency [9] | Potency [10]

N=C(N)[Se]
inactive: Potency [1] | Potency [2] | Potency [3] | Potency [4] | Potency [5] | Potency [6] | Potency [7] | Potency [8] | Potency [9] | Potency [10]

CON(C)C(=O)Nc1ccc(Br)c(Cl)c1
inactive: Potency [1] | Potency [2] | Potency [3] | Potency [4] | Potency [5] | Potency [9]
active: Potency [6] 28.3 µM | Potency [7] 63.3 µM | Potency [8] 1.78 µM

CC1N=C(N)OC1c1ccccc1 (centres undefined)
active: Potency [5] 9.81 µM
inactive: Potency [1] | Potency [2] | Potency [3] | Potency [4] | Potency [6] | Potency [7] | Potency [8] | Potency [9] | Potency [10]

Clc1cc2c(cc1Cl)Oc1cc(Cl)c(Cl)cc1O2
inactive: activity, negative = inhibition [1] -1.29% [at 0.435 µM] | activity change, negative = inhibition [2] 0.681% [at 0.435 µM] | activity change, negative = inhibition [3] 4.87% [at 0.439 µM] | activity change, negative = inhibition [4] -0.563% [at 0.435 µM] | activity change, negative = inhibition [5] -1.99% [at 0.435 µM] | activity change, negative = inhibition [6] -2.53% [at 0.435 µM] | activity change, negative = inhibition [7] 2.52% [at 0.435 µM] | activity change, negative = inhibition [9] 4.67% [at 0.29 µM] | activity change, negative = inhibition [10] -0.782% [at 0.435 µM]

CCC1(c2ccccc2)CCC(=O)NC1=O (centres undefined)
active: Potency [6] 38.9 µM
inactive: Potency [1] | Potency [2] | Potency [3] | Potency [4] | Potency [5] | Potency [7] | Potency [8] | Potency [9] | Potency [10]

CN(C)CCc1c[nH]c2cccc(OP(=O)(O)O)c12
inactive: Potency [1] | Potency [2] | Potency [3] | Potency [4] | Potency [5] | Potency [7] | Potency [8] | Potency [9] | Potency [10]

CCCCOC(C)=O
inactive: Potency [1] | Potency [2] | Potency [3] | Potency [4] | Potency [6] | Potency [7] | Potency [9] | Potency [10]

CCCC(C)(COC(N)=O)COC(N)=O
inactive: Potency [1] | Potency [2] | Potency [3] | Potency [4] | Potency [5] | Potency [8] | Potency [9]

CCN(CC)CCOC(=O)C(O)(c1ccccc1)c1ccccc1
inactive: Potency [1] | Potency [2] | Potency [3] | Potency [4] | Potency [6] | Potency [8]

O=P(O)(O)c1ccccc1
inactive: Potency [1] | Potency [2] | Potency [3] | Potency [4] | Potency [6] | Potency [7] | Potency [8] | Potency [9] | Potency [10]

CC1NCCOC1c1ccccc1 (centres undefined)
inactive: Potency [1] | Potency [2] | Potency [3] | Potency [4] | Potency [6] | Potency [7] | Potency [8] | Potency [9] | Potency [10]

CC(C)N(Cc1ccccc1)C(=O)C(C)(C)C
inactive: Potency [1] | Potency [2] | Potency [3] | Potency [4] | Potency [5] | Potency [9] | Potency [10]
active: Potency [7] 35.6 µM

CCOC(=O)NC(C)(C)Cc1ccc(Cl)cc1
active: Potency [6] 4.36 µM | Potency [7] 15.5 µM | Potency [8] 6.45 µM
inactive: Potency [1] | Potency [2] | Potency [3] | Potency [4] | Potency [9] | Potency [10]

N#CN=C1SCCN1Cc1ccc(Cl)nc1
active: Potency [1] 35.6 µM | Potency [5] 39.9 µM
inactive: Potency [2] | Potency [3] | Potency [4] | Potency [6] | Potency [9] | Potency [10]

CN=CNc1ccc(C)cc1C
inactive: Potency [1] | Potency [2] | Potency [3] | Potency [4] | Potency [6] | Potency [7] | Potency [8] | Potency [9] | Potency [10]

COC(=O)c1ccccc1CS(=O)(=O)NC(=O)Nc1nc(OC)cc(OC)n1
inactive: Potency [1] | Potency [2] | Potency [3] | Potency [4] | Potency [5] | Potency [7] | Potency [9] | Potency [10]

CC(O)CCl (centres undefined)
inactive: Potency [1] | Potency [2] | Potency [3] | Potency [4] | Potency [5] | Potency [7] | Potency [9] | Potency [10]

CCOP(=O)(CN(CCO)CCO)OCC
inactive: Potency [1] | Potency [2] | Potency [3] | Potency [4] | Potency [5] | Potency [7] | Potency [9] | Potency [10]

O=C(Cl)c1ccccc1
inactive: Potency [1] | Potency [2] | Potency [3] | Potency [4] | Potency [5] | Potency [8] | Potency [9] | Potency [10]
